# Assay outcomes as filed in PubChem BioAssay.
# NPC1 prom act = activators of NPC1 promoter. Huh7 NPC1 promoter luciferase reporter, 24 h. Potency, µM (series often up to 9.22 µM), inactives show at the top dose activation, actives largely listed as activators. actives 2.4% (n = 320,000); also: % of control where 0% means no effect; nearly all actives have a fitted effect of over 60% in size
#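 NPC1 promoter–luciferase Huh7 cells; 24 h compound; luminescence.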
# FLuc counter = inhibits or activates purified firefly luciferase, miR-21 counter-screen | AID 588342 | Potency, µM (doses to about 57.5 µM), for inactives: top-dose activity change, negative = inhibition, hits mostly inhibitors | purified FLuc, Km substrates, luminescence inhibition | P08659 | actives 6.9% (n = 360,000);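 also: plate controls were vehicle for no effect and reference inhibitor for full effect; nearly all actives have a fitted effect of over 55% in size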
# Target sequence (P08659 whole entry, looked up): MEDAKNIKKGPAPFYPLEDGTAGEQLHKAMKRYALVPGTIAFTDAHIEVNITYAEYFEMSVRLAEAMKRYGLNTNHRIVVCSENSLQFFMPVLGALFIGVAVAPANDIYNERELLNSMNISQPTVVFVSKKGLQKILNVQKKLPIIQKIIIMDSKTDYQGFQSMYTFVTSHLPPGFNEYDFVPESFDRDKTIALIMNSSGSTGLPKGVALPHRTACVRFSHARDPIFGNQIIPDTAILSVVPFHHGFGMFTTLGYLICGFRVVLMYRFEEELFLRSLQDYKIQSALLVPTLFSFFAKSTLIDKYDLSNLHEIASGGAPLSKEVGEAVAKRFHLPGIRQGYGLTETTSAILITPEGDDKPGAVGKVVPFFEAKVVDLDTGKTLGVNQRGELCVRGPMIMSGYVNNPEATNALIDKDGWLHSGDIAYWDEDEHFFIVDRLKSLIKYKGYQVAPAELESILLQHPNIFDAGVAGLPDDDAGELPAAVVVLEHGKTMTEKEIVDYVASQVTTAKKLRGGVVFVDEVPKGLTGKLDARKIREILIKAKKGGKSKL
#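 Purified P. pyralis luciferase (10nM final) with 10uM D-luciferin and 10uM ATP (Km levels) in 50mM Tris acetate pH 7.5, 10mM Mg acetate, 0.01% Tween-20, 0.05% BSA; qHTS 6-point titration, ~60 µM downward; luminescence read.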
# p53 reactivator = restores transcriptional activity of mutant p53. Potency, µM (series often up to 92.2 µM), without a hit: at the highest dose activity change, positive = activation, most hits filed as activators. H1299 p53-A138V BP100-luciferase reporter, luminescence, 24 h. AID 504706. actives 0.063% (n = 320,000); also: % of control where 0% means no effect; nearly all actives have a fitted effect of over 45% in size
#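 p53-null H1299 cells stably carrying temperature-sensitive p53-A138V and a BP100-luciferase reporter were pinned with compounds (4-point, 1:5 series) and held 24 hrs at 37 deg C. Luminescence was read 10 min after detection reagent.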
# SMN2 splice up = increases expression of the SMN2 splice variant; HEK293 SMN2-luciferase splicing reporter, luminescence, 30-36 h; Potency, µM (titrated, usually from 46.1 µM), inactives show top-dose activity change, positive = activation, actives largely listed as activators; actives 2.8% (n = 210,000); AID 1458; also: % of control where 0% means no effect; nearly all actives have a fitted effect of over 55% in size
#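 HEK293 cells carry an SMN2 […]–luciferase reporter in which exon 7 inclusion puts luciferase in frame. Cells were plated 10-12 h before compound addition, then incubated 30-36 h at 37C. ONE-Glo luminescence was read; sodium butyrate at 4.5 mM final served as control.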
# Rab9 promoter act = activators of Rab9 promoter; Huh7 Rab9 promoter-luciferase reporter, luminescence, 24 h; Potency, µM (titrated, usually from 9.22 µM), without a hit: at the highest dose activation, negative = inhibition, actives largely listed as activators; actives 2.8% (n = 320,000); also: % of control where 0% means no effect; nearly all actives have a fitted effect of over 60% in size
#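 Promoter activation is measured as luciferase luminescence in Huh7 cells stably transfected with a Rab9 promoter–luciferase construct, following 24 h compound exposure at 37 °C and 10 min reagent incubation at ambient temperature.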
# ELG1 genotox = inducers of genotoxicity in HEK293T ELG1-luciferase cells; actives 1.3% (n = 330,000); AID 504466; HEK293T ELG1-luciferase reporter, luminescence, 16 h; Potency, µM (titrated, usually from 46 µM), without a hit: at the top dose activity change, positive = activation, actives largely listed as activators; also: % of control where 0% means no effect; nearly all actives have a fitted effect of over 60% in size
#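 Cells (2,000/well) expressing the ELG1-luciferase fusion are dosed by pin tool and kept 16 hr at 37 °C, 5% CO2. Signal comes from ONE-Glo luciferase reagent after 30 min at room temperature.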
# * hit, by the source's call; ? = inconclusive; . = no result shown; [ ] = another dose, or the depositor's remark. Shown are actives, neighbours in structure and some others; about 7.4% of the full set was active somewhere. Calls follow the shape of the dose curve; as a rule, active = well fitted curve in the direction sought with a large enough effect; inconclusive = small, poorly fitted or top-dose-only effect, or another doubt; inactive = no such curve, though single readings can be large; an effect the other way counts as inactive or inconclusive. Potency is read from the fitted curve at half-maximal effect.
SMILES,NPC1 prom act,FLuc counter,p53 reactivator,SMN2 splice up,Rab9 promoter act,ELG1 genotox
Cc1nc(SCC(=O)O)c2oc3ccccc3c2n1,1.0%,?,-0.7%,2.0%,4.0%,-2.9%
COc1ccc2oc(C(=O)Nc3cccc(S(=O)(=O)N4CCOCC4)c3)c(C)c2c1,1.8%,6.01µM*,6.8%,.,0.9%,-5.5%
CCCCOC(=O)c1ccc(Nc2ccc([N+](=O)[O-])cn2)cc1,4.1%,1.6%,-6.9%,12.2%[1.84 µM],-1.2%,-1.9%
Cc1ccc(C(=O)N/C(=C/c2ccc(Cl)cc2)C(=O)N2CCOCC2)cc1,-5.1%,-3.6%,-2.1%,.,3.6%,3.3%
Cc1cn(-c2ccccc2)c(C)c1/C=N\Nc1nc(N2CCOCC2)nc(N2CCOCC2)n1,-1.8%,19µM*,4.1%,-0.5%,8.5%,-5.5%
COc1cc(/C=N/NC(=O)C[n+]2ccccc2)cc(OC)c1OC,-4.7%,2.4%,-5.9%,5.6%,-6.7%,3.2%
CC(C)(C)c1csc(NC(=O)c2c(F)c(F)c(F)c(F)c2F)n1,0.5%,-0.3%,.,.,10.8%,5.8%
c1ccc(-c2csc(-c3cccnc3)n2)cc1,17.0%,19µM*,14.7%,.,?,14.0%
Cc1cc(NC(=O)C(C)(C)C)cc(-c2nc3ncccc3o2)c1O,.,?,.,-11.2%,.,.
CCc1ccc2occ(CC(=O)Nc3sc4c(c3C(=O)OC)CCC4)c2c1,.,4.8%,.,-15.7%,.,.
CSc1nsc(/C=C/Nc2ccc(F)cc2F)c1C#N,1.7%,-19.7%,-3.0%,19.0%,-3.4%,-0.3%
O=C(COC(=O)c1ccccc1)c1ccc(Br)cc1,2.24µM*,0.536µM*,18.0%,8.4%,3.98µM*,8.9%
O=C(NN=C1CCCCCC1)c1cc(-c2ccccc2)nc2ccccc12,-9.4%,16.9µM*,0.1%,12.6%,-4.3%,2.1%
O=C1C(Cc2c[nH]c3ccccc23)NC(=S)N1Cc1ccccc1 (centres undefined),-1.8%,2.8%,10.2%,-3.9%,-2.3%,-3.6%
Cc1ccccc1N=CC1=C(O)c2ccccc2C1=O,?,0.135µM*,4.8%,8.91µM*,0.251µM*,?
COc1cc2cc(C(=O)N/N=C/c3ccc(F)cc3)[nH]c2cc1OC,1.0%,?,-3.8%,.,3.7%,0.1%
Cc1ccc(C(=O)/C=C/Nc2ccccc2C(N)=O)o1,.,5.36µM*,.,11.2µM*,.,.
COc1ccc(-c2nc3ccc(C)cn3c2NCc2ccc3c(c2)OCO3)cc1,27.6%,13.5µM*,0.3%,-86.7%,?,11.8%
CCOC(=O)/C(C#N)=C/N=c1ccc(C)cn1C,?,16.9µM*,12.5%,.,?,?
Fc1ccc(-c2nnc(-c3ccc(Cl)cc3)o2)cc1,2µM*,2.69µM*,?,?,0.794µM*,6.51µM*
COc1ccccc1NC(=O)Nc1sccc1-c1nc2ccccc2s1,9.2%,?,12.1%,.,-3.1%,-5.1%
COc1ccc(/C(C)=N/Nc2ccc(F)cc2F)c(O)c1,9.9%,10.7µM*,12.3%,?,?,?
OC[C@H]1O[C@@H](Oc2cc(O)cc(/C=C/c3ccc(O)cc3)c2)[C@H](O)[C@@H](O)[C@@H]1O,4.0%,19µM*,.,.,2.5%,.
COc1ccccc1CCNC(=O)c1nc(-c2cccs2)no1,?,16.9µM*,3.3%,?,?,?
O=C1N/C(=C\c2ccc(O)cc2)C(=O)c2ccccc21,-17.3%,1.2µM*,-28.5%,-8.5%,0.0%,?
SMILES,NPC1 prom act,FLuc counter,p53 reactivator,SMN2 splice up,Rab9 promoter act,ELG1 genotox
Brc1cc2c(cc1-c1nc3ccccc3s1)OCO2,24.0%,12µM*,20.8%,.,27.0%,11.9%
Cn1nnnc1SCc1csc(Nc2ccccc2)n1,?,?,?,1.1%,3.98µM*,?
CCCC[C@@H]1C[C@H]1C(NC(=O)c1ccccc1)c1ccccc1C(F)(F)F (some centres undefined),.,.,.,-18.6%,.,.
COc1cccc(C(=O)Nc2nnc(C3CCCO3)s2)c1 (centres undefined),2.82µM*,15.1µM*,23.1%,11.2µM*,2.24µM*,?
COC(=O)c1cccc(NC(=O)c2ccc(OC)c(Cl)c2)c1,?,10.7µM*,-1.8%,?,?,5.8%
Cc1ccc(C(=O)Nc2cc3c(oc2=O)CCCC3=O)cc1,?,21.3µM*,6.8%,27.3%,?,?
COc1ccc2oc(-c3ccco3)cc(=O)c2c1,2.51µM*,12µM*,14.6%,11.2µM*,0.794µM*,?
COCCOCCn1c(/C=C/c2ccccc2)nc2ccccc21,1.41µM*,1.69µM*,3.2%,12.6µM*,1.41µM*,?
COc1ccc2nc(N(Cc3ccccc3)C(=O)CCNC(C)=O)sc2c1,?,19µM*,9.7%,.,?,?
COc1ccc(/C=N/OC(=O)Nc2ccccc2OC)cc1,0.8%,8.49µM*,1.4%,15.8µM*,?,?
Cc1ccc(Cl)cc1NC(=O)c1cc(-c2ccc3c(c2)OCCO3)on1,.,1.35µM*,.,.,.,.
CC(=O)c1ccc(NC(=O)c2sc(-n3nc(C)c(Cc4ccc5c(c4)OCO5)c3C)nc2C)cc1,.,-2.3%,.,.,.,.
CN(Cc1ccccc1)C(=O)c1cn(C)c2ccc(S(=O)(=O)N3CCCC3)cc2c1=O,-13.6%,0.1%,-1.1%,.,3.6%,0.4%
CCC(Sc1nnc(-c2ccc(OC)c(OC)c2)c(-c2ccc(OC)c(OC)c2)n1)C(=O)NC1CCCC1 (centres undefined),.,-0.2%,.,.,.,.
C=CCn1c(C)cc(C(=O)COC(=O)C2CC(=O)N(Cc3ccccc3)C2)c1C (centres undefined),2.5%,23.9µM*,6.0%,12.0%,-7.4%,2.8%
N[C@@H](Cc1ncccn1)C(=O)O,.,.,.,8.7%[9.22 µM],.,.
O=C(Nc1nccs1)c1ccc2c(=O)n3c(nc2c1)CCCCC3,2.82µM*,10.7µM*,?,.,3.16µM*,14.5%
CCn1c(=O)c2sccc2n2c(CCC(=O)Nc3ccc(F)cc3)nnc12,.,-1.7%,.,-5.6%,.,.
CSCCC(NC(=O)c1ccc(C(C)(C)C)cc1)C(=O)OCC(=O)N1CCCC1=O (centres undefined),-1.0%,21.3µM*,3.2%,.,-0.7%,0.2%
NS(=O)(=O)c1cc(C(=O)O)c(O)c2ccccc12,.,.,.,-4.0%[9.22 µM],.,.
CCOC(=O)c1ccccc1NC(=O)Cc1c(C(=O)O)c(C)cn1C,.,-15.7%,.,.,.,.
COc1ccc(C(=O)NC(Cc2c[nH]c3ccccc23)C(=O)O)cc1 (centres undefined),-10.6%,19µM*,-0.4%,.,-1.9%,-1.7%
CC(NC(=O)c1c(F)cccc1Cl)c1ccc(-n2ccnc2)cc1 (centres undefined),1.5%,-3.7%,0.7%,.,11.7%,-2.6%
